Paper PMC7862700, “An all-to-all approach to the identification of sequence-specific readers for epigenetic DNA modifications on cytosine”

Experiments:
Assay in all cases: DAPPL (digital affinity profiling via proximity ligation, sequencing); 10 mM Tris-HCl pH 7.5, 50 mM NaCl, 1 mM DTT, 4% glycerol, room temperature, 30 min; GST-TFs on glutathione beads, 16-mer random dsDNA library, 0.1% formaldehyde crosslink after washing; high values mean tight binding
FLI1 = target: T1, FLI1 (Homo sapiens, UniProt Q01543 1-452); settings: protein: recombinant; tags: N-terminal GST; dsDNA, one strand shown
T1 sequence: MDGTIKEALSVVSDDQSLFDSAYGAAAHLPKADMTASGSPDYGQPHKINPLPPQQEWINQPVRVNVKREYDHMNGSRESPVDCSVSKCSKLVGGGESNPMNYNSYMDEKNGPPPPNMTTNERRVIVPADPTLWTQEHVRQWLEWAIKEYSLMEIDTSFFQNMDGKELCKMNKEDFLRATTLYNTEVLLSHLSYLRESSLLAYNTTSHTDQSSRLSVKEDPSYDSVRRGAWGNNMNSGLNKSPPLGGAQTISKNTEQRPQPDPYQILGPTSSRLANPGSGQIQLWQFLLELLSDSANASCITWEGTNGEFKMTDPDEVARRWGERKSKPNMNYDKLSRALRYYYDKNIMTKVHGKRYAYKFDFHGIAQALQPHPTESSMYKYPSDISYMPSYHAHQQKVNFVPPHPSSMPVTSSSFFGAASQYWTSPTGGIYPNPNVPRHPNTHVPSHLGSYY
Outline: (§1)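 Beads coated with glutathione captured GST-fused human transcription factors that had been expressed in yeast, and the factors were then given DNA barcodes and pooled with a tag-only sample. The pools were incubated with 200 nmole of a random double-stranded 16-mer DNA library in Tris/NaCl/DTT/glycerol buffer for 30 min at room temperature, washed, crosslinked with 0.1% formaldehyde and proximity-ligated with BsaI/T4 ligase at 37 °C for 1 h. PCR amplification and Illumina NextSeq500 sequencing came last. Binding signal is each hexamer's read frequency for a factor divided by its frequency for the tag-only sample.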

ELK1 = target: T2, ELK1 (Homo sapiens, UniProt P19419 1-428); settings: protein: recombinant; tags: N-terminal GST; dsDNA, one strand shown
T2 sequence: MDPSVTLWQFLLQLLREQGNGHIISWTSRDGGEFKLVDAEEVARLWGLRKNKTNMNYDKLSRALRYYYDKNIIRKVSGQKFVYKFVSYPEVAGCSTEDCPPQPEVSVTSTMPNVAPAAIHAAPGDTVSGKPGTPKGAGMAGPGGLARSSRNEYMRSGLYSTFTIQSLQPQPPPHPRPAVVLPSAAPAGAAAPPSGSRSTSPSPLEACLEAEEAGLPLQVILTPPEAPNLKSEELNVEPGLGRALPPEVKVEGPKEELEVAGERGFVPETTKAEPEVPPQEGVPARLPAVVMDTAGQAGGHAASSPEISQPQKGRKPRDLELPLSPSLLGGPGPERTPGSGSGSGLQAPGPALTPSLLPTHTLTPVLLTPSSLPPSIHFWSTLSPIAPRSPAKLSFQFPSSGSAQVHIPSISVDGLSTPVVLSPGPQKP
Outline: as §1

GABPA = target: T3, GABPA (Homo sapiens, UniProt Q06546 1-454); settings: protein: recombinant; tags: N-terminal GST; dsDNA, one strand shown
T3 sequence: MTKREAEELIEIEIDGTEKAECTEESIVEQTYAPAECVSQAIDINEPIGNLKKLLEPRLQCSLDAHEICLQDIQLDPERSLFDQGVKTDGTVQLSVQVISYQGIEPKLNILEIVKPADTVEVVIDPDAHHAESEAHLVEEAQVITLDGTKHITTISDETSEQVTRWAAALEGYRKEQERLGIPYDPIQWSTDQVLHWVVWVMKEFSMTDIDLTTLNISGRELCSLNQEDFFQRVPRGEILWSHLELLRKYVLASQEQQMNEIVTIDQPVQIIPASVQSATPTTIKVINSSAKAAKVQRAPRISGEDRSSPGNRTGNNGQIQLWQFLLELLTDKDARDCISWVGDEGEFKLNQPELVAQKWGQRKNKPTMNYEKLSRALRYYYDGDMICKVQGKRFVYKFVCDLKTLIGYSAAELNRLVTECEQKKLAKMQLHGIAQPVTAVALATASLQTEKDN
Outline: as §1

ERG = target: T4, ERG (Homo sapiens, UniProt P11308 1-479); settings: protein: recombinant; tags: N-terminal GST; dsDNA, one strand shown
T4 sequence: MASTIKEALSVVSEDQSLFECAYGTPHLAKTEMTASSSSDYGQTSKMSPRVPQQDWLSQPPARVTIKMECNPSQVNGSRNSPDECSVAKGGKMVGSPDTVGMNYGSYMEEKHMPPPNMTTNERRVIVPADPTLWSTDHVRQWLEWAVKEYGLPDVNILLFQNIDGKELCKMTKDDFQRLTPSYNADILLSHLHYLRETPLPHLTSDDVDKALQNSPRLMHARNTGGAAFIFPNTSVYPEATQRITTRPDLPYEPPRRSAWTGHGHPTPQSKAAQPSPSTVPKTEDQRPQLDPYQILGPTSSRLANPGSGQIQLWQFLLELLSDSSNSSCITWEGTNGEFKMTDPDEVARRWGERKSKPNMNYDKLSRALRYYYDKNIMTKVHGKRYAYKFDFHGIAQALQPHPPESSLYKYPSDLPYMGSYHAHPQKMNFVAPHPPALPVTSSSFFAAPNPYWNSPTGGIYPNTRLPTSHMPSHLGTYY
Outline: as §1

ELF1 = ELF1 (Homo sapiens, UniProt P32519 1-619); settings: protein: recombinant; tags: N-terminal GST; dsDNA, one strand shown
Chain of ELF1 (P32519 whole entry): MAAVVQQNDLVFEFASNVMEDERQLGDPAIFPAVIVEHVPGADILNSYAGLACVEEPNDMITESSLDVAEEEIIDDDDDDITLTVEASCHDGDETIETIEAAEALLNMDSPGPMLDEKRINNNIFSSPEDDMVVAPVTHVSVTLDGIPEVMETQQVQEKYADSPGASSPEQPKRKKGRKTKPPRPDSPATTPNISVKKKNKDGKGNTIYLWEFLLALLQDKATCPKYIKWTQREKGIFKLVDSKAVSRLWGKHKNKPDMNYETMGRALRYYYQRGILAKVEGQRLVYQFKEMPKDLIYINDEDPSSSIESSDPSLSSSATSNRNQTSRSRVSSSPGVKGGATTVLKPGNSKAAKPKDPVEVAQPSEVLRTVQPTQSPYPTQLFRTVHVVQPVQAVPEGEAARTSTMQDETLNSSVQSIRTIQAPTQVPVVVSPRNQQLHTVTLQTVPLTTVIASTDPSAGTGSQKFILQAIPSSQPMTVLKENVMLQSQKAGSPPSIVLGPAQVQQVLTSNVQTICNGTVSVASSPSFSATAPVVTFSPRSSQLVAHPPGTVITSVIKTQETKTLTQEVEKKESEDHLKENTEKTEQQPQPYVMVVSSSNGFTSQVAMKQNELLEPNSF
Outline: as §1

EHF = target: T5, EHF (Homo sapiens, UniProt Q9NZC4 1-300); settings: protein: recombinant; tags: N-terminal GST; dsDNA, one strand shown
T5 sequence: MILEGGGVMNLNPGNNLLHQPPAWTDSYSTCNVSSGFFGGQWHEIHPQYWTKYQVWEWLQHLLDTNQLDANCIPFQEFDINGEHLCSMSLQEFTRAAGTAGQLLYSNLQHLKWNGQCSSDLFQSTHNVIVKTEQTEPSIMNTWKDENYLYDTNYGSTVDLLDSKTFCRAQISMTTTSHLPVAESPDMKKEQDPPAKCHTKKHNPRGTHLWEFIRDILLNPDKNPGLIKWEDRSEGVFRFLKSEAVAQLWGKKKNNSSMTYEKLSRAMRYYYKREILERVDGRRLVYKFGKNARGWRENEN
Outline: as §1

SPI1 = SPI1 (Homo sapiens, UniProt P17947 1-270); settings: protein: recombinant; tags: N-terminal GST; dsDNA, one strand shown
Outline: as §1

SPIB = SPIB (Homo sapiens, UniProt Q01892 1-262); settings: protein: recombinant; tags: N-terminal GST; dsDNA, one strand shown
Chain of SPIB (Q01892 whole entry): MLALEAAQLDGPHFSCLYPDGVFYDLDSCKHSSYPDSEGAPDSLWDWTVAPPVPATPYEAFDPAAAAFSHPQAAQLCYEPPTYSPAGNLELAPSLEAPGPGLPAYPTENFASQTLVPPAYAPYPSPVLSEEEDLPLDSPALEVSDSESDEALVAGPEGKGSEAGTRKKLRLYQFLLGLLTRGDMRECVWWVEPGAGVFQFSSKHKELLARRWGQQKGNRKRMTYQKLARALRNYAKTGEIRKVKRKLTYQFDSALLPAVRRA
Outline: as §1

ELK3 = target: T6, ELK3 (Homo sapiens, UniProt P41970 1-407); settings: protein: recombinant; tags: N-terminal GST; dsDNA, one strand shown
T6 sequence: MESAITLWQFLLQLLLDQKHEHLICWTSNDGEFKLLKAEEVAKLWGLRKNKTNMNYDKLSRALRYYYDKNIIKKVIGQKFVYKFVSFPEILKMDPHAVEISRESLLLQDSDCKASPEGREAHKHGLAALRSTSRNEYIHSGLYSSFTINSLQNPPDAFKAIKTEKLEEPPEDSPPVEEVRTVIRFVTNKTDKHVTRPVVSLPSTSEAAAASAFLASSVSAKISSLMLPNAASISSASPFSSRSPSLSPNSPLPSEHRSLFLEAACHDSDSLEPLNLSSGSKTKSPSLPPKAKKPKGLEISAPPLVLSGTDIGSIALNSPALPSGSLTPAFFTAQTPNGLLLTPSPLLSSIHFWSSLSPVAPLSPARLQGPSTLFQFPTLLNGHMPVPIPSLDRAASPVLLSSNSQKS
Outline: as §1

FEV = target: T7, FEV (Homo sapiens, UniProt Q99581 1-238); settings: protein: recombinant; tags: N-terminal GST; dsDNA, one strand shown
T7 sequence: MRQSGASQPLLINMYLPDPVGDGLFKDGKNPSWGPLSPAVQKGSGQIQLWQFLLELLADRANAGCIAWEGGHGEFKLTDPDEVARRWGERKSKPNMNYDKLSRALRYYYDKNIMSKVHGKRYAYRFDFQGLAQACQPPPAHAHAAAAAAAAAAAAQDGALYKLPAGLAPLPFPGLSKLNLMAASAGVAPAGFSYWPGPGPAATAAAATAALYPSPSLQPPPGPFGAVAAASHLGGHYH
Outline: as §1

ETV5 = ETV5 (Homo sapiens, UniProt P41161 1-510); settings: protein: recombinant; tags: N-terminal GST; dsDNA, one strand shown
Chain of ETV5 (P41161 whole entry): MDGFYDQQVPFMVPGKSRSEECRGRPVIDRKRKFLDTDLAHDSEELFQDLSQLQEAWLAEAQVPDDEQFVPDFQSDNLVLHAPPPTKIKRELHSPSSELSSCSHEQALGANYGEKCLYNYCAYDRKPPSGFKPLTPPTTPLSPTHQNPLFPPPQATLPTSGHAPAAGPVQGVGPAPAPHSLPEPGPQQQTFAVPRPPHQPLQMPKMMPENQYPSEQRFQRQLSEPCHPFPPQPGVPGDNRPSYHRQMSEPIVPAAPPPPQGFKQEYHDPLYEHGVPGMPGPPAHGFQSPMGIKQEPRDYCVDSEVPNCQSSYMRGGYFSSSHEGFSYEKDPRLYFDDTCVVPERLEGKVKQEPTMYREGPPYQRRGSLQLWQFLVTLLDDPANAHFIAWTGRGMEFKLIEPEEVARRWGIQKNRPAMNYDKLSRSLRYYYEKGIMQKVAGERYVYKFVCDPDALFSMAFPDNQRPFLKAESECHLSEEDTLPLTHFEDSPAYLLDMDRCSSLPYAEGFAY
Outline: as §1

HSF1 = HSF1 (Homo sapiens, UniProt Q00613 1-529); settings: protein: recombinant; tags: N-terminal GST; chain copies: 3; dsDNA, one strand shown
Chain of HSF1 (Q00613 whole entry): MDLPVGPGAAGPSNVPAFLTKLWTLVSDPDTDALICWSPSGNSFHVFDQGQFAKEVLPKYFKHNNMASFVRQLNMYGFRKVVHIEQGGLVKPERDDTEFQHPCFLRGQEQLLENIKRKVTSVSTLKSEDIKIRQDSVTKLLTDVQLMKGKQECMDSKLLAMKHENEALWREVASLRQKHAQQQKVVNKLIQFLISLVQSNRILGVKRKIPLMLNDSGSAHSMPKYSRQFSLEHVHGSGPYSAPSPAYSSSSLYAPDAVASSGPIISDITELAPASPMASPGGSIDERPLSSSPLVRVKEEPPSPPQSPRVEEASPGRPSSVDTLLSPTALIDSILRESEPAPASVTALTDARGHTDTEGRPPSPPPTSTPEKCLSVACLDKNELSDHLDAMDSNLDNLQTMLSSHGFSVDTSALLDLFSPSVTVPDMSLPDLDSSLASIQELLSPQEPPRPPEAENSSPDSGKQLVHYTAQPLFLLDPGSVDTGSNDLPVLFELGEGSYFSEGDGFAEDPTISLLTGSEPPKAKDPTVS
Outline: as §1

SPIC = target: T8, SPIC (Homo sapiens, UniProt Q8N5J4 1-248); settings: protein: recombinant; tags: N-terminal GST; dsDNA, one strand shown
T8 sequence: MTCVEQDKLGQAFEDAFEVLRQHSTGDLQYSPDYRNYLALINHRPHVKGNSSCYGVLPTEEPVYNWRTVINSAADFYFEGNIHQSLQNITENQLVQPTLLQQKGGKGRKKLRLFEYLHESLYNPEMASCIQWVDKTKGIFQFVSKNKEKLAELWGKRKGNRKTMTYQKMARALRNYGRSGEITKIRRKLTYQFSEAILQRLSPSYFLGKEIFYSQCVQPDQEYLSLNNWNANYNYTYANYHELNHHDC
Outline: as §1

ELF4 = ELF4 (Homo sapiens, UniProt Q99607 1-663); settings: protein: recombinant; tags: N-terminal GST; dsDNA, one strand shown
Chain of ELF4 (Q99607 whole entry): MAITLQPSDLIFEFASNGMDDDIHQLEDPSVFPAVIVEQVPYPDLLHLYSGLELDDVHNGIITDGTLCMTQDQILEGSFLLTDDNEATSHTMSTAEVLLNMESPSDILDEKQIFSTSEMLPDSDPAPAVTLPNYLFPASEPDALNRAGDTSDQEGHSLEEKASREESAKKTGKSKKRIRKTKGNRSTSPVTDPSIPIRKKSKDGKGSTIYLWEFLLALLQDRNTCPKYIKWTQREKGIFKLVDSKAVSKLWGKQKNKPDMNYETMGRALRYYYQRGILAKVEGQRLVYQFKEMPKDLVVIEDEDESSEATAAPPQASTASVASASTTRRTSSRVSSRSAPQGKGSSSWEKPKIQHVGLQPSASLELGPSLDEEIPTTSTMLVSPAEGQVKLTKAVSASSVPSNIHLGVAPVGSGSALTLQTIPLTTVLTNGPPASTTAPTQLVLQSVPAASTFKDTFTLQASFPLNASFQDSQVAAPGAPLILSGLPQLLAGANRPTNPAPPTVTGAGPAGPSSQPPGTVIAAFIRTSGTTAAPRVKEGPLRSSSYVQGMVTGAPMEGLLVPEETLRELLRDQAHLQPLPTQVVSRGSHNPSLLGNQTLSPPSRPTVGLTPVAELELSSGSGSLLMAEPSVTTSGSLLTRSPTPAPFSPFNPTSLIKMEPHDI
Outline: as §1

ELK4 = target: T9, ELK4 (Homo sapiens, UniProt P28324-2 1-405); settings: protein: recombinant; tags: N-terminal GST; dsDNA, one strand shown
T9 sequence: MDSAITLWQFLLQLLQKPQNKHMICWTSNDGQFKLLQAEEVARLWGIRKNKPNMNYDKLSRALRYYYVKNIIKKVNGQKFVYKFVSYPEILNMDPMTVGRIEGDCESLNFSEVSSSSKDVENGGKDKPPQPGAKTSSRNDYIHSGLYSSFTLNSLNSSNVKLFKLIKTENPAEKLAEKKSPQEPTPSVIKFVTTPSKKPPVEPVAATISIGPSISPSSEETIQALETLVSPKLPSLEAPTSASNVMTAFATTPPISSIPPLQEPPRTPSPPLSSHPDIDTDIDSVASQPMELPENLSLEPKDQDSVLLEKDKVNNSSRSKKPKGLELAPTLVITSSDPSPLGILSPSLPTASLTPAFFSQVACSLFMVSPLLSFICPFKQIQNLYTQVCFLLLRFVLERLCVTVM
Outline: as §1

ETV2 = target: T10, ETV2 (Homo sapiens, UniProt O00321 1-342); settings: protein: recombinant; tags: N-terminal GST; dsDNA, one strand shown
T10 sequence: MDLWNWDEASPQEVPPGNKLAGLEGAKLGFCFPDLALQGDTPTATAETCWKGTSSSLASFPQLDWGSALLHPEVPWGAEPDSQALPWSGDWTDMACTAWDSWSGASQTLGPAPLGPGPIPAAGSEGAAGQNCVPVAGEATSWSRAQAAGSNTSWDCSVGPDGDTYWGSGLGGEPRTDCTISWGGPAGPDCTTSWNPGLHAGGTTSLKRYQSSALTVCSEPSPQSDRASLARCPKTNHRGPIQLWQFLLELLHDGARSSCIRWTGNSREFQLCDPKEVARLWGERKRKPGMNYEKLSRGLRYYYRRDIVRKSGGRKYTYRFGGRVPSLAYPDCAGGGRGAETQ
Outline: as §1

ELF3 = target: T11, ELF3 (Homo sapiens, UniProt P78545 1-371); settings: protein: recombinant; tags: N-terminal GST; dsDNA, one strand shown
T11 sequence: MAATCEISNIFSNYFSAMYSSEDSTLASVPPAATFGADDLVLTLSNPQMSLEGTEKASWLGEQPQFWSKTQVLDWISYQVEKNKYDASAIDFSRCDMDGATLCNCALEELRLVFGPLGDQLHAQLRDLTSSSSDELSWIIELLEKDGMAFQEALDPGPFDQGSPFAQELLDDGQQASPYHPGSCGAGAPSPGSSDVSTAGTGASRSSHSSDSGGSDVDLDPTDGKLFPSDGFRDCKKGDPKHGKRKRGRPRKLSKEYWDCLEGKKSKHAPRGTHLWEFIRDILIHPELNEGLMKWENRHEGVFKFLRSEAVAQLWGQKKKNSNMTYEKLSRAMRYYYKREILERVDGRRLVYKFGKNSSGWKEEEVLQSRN
Outline: as §1

CRX = CRX (Homo sapiens, UniProt O43186 1-299); settings: protein: recombinant; tags: N-terminal GST; dsDNA, one strand shown
Chain of CRX (O43186 whole entry): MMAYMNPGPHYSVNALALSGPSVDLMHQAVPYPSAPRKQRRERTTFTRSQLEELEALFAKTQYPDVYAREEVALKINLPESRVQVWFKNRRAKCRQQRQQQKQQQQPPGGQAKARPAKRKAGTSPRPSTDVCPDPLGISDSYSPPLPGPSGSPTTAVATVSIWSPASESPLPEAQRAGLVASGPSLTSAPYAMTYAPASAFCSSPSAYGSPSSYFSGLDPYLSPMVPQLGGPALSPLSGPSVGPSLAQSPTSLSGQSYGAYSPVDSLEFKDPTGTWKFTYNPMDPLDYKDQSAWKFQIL
Outline: as §1

ETV1 = ETV1 (Homo sapiens, UniProt P50549 1-477); settings: protein: recombinant; tags: N-terminal GST; dsDNA, one strand shown
Chain of ETV1 (P50549 whole entry): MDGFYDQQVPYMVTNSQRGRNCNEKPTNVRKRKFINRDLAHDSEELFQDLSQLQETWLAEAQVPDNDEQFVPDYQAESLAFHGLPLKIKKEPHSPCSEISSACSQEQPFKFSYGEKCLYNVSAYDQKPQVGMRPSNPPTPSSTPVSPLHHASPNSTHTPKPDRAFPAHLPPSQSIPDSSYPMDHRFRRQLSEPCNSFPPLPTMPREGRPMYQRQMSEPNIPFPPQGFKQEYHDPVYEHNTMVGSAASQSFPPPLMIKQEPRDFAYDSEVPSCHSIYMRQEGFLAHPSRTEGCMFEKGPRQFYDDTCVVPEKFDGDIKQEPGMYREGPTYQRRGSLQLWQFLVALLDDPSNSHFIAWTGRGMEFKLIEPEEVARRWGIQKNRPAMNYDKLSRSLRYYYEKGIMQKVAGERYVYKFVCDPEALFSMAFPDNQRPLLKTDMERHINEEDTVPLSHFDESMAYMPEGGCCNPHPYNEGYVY
Outline: as §1

ATACCC was tested, and the binding signal (FLI1) was 1.18 fold enrichment (6-mer frequency, TF over GST control), the binding signal (ELK1) was 1.17 fold enrichment (6-mer frequency, TF over GST control) and the binding signal (GABPA) was 1.19 fold enrichment (6-mer frequency, TF over GST control). The binding signal (ERG) was 1.19 fold enrichment (6-mer frequency, TF over GST control), the binding signal (ELF1) was 1.2 fold enrichment (6-mer frequency, TF over GST control) and the binding signal (EHF) was 1.21 fold enrichment (6-mer frequency, TF over GST control). The binding signal (SPI1) was 1.13 fold enrichment (6-mer frequency, TF over GST control), the binding signal (SPIB) was 1.14 fold enrichment (6-mer frequency, TF over GST control) and the binding signal (ELK3) was 1.13 fold enrichment (6-mer frequency, TF over GST control). For the same sequence, the binding signal (FEV) was 1.17 fold enrichment (6-mer frequency, TF over GST control), the binding signal (ETV5) was 1.16 fold enrichment (6-mer frequency, TF over GST control) and the binding signal (HSF1) was 1 fold enrichment (6-mer frequency, TF over GST control). For the same sequence, the binding signal (SPIC) was 1.2 fold enrichment (6-mer frequency, TF over GST control), the binding signal (ELF4) was 1.13 fold enrichment (6-mer frequency, TF over GST control) and the binding signal (ELK4) was 1.16 fold enrichment (6-mer frequency, TF over GST control). For the same sequence, the binding signal (ETV2) was 1.24 fold enrichment (6-mer frequency, TF over GST control), the binding signal (ELF3) was 1.16 fold enrichment (6-mer frequency, TF over GST control) and the binding signal (CRX) was 1.2 fold enrichment (6-mer frequency, TF over GST control). For the same sequence, the binding signal (ETV1) was 1.23 fold enrichment (6-mer frequency, TF over GST control).
